Assay outcomes (PubChem)
Only some compounds are listed: those with a hit (about 18% of all), similar ones and a draw of the others.
TDP1 inh – TDP1 (human) enzyme inhibition. recombinant TDP1, AlphaScreen DNA substrate cleavage. Potency, µM (series often up to 130 µM), for inactives: at the top dose activity change, negative = inhibition, actives largely listed as inhibitors. 350,000 compounds, 0.28% hits; note: potency is the fitted concentration of half-maximal effect; % is set by controls: 0 for no effect and ±100 for the full control effect; nearly all actives have a fitted effect of over 40% in size
Target sequence (Q9NUW8 whole entry, looked up): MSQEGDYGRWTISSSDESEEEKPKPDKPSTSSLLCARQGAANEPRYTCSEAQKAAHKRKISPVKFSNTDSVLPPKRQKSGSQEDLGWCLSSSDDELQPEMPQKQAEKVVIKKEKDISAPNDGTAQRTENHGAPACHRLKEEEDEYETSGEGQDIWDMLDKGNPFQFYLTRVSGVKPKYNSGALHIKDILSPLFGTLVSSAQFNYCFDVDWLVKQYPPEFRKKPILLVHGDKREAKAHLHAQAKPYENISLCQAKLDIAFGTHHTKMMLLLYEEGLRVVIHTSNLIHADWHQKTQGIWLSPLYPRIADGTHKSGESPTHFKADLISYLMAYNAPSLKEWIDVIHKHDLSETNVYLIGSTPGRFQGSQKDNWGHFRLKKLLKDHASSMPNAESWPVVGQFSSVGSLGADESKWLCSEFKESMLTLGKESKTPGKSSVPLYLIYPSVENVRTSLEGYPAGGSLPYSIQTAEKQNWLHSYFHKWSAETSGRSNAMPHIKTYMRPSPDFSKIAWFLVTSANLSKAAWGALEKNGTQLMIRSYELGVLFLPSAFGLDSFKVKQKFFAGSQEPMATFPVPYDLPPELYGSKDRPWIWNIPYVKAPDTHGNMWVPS
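Enzyme-compound mixtures sat 15 min at room temperature, followed by a 5 min reaction with 15 nM final substrate and 10 min with AlphaScreen beads. Recombinant human Tdp1 was used at 1 nM final.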
HepG2 tox – counter-screen for TGF-b inhibitors: cytotoxicity in HepG2 cells. HepG2 CAGA-GFP viability, ATP luminescence, 18 h. Potency, µM (doses to about 46.1 µM), without a hit: at the highest dose activity change, negative = cytotoxicity, usual class: cytotoxic. 410,000 compounds, 0.76% hits; note: potency is the fitted concentration of half-maximal effect
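CellTiter-Glo luminescence gave cytotoxicity after 18 hours at 37 degrees C. The cells were HepG2 CAGA-GFP in 1% FBS DMEM, stimulated with 500 pg/mL TGF-beta after compound addition. %Activity was normalised to no-cell wells (complete cell-killing) and DMSO (no toxicity), and curves were fitted and classified.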
TGFb SMAD3 inh – blocks TGF-b signaling | HepG2 CAGA-GFP TGF-b/SMAD3 reporter, GFP fluorescence, 18 h; TGF-beta stimulated, 500 pg/mL final | Potency, µM (series often up to 46.1 µM), without a hit: at the top dose activity, negative = inhibition, hits mostly inhibitors | 410,000 compounds, 1.2% hits; note: potency is the fitted concentration of half-maximal effect; % is set by controls: 0 for no effect and ±100 for the full control effect; nearly all actives have a fitted effect of over 65% in size
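TGF-beta reporter screen: HEPG2 CAGA-GFP, 1% FBS, 500 pg/mL TGF-beta final, 18 h; per-cell GFP summed per well; curves fitted and categorized by class.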
TDP1 cell CPT – growth inhibition of DT40 Tdp1-/-;hTDP1 cells with camptothecin (screen for TDP1 inhibitors); chicken DT40 Tdp1-/-;hTDP1 cells + 20 nM CPT, ATP luminescence, 48 h; Potency, µM (doses to about 46.2 µM), for inactives: at the highest dose activity change, negative = growth inhibition, most hits filed as inhibitors; 420,000 compounds, 12% hits; AID 686979; note: potency is the fitted concentration of half-maximal effect; % is set by controls: 0 for no effect and ±100 for the full control effect; nearly all actives have a fitted effect of over 55% in size
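Chicken DT40 Tdp1-/- cells complemented with human TDP1, 400 cells/well, exposed to compounds plus 20 nM camptothecin for at least 48 h at 37 C; viability read as ATP content by CellTiter-Glo luminescence.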
DT40 TDP1 no CPT – qHTS for Inhibitors of human tyrosyl-DNA phosphodiesterase 1 (TDP1): qHTS in cells in absence of CPT; DT40 Tdp1-/- hTDP1 cells, no CPT, ATP luminescence, 48 h; Potency, µM (highest dose often 46.2 µM), inactives show top-dose activity change, negative = growth inhibition, hits mostly inhibitors; 420,000 compounds, 15% hits; note: potency is the fitted concentration of half-maximal effect; % is set by controls: 0 for no effect and ±100 for the full control effect; nearly all actives have a fitted effect of over 55% in size
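Camptothecin absent (DMSO only). Human TDP1-complemented DT40 knockout cells, 400 cells/well, 37 °C for minimum 48 hr; ATP measured via CellTiter-Glo, 30 min dark incubation, luminescence.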
IL-1B inflam inh – inflammasome signaling inhibition, IL-1 beta readout. THP-1 LPS/ATP IL-1B secretion, AlphaLISA, 16 h; hits give low values. activity change, % at 57.5 µM. 360,000 compounds, 4.7% hits. AID 743279; in the data active = activity change below about -50%; inconclusive = mostly about -30% to -49%; note: % is set by controls: 0 for no effect and ±100 for the full control effect
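Secreted IL-1B measured by AlphaLISA bead assay after 16 h compound exposure of THP-1 cells; compounds (final up to 57.5 uM) added 1 h before LPS (250 ng/mL) and ATP (1.25 mM) stimulation; lower signal means less secretion.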
Active calls of the source: *; [ ] = remark or other dose. Unless noted, calls come from the whole dose curve; as a rule, active = well fitted curve in the direction sought with a large enough effect; inconclusive = small, poorly fitted or top-dose-only effect, or another doubt; inactive = no such curve, though single readings can be large; an effect the other way counts as inactive or inconclusive.

`CSc1ncnc2c1ncn2CCCN1CCN(c2ccccn2)CC1` gave HepG2 tox -18.6%, TGFb SMAD3 inh -10.4%, TDP1 cell CPT inconclusive, DT40 TDP1 no CPT 16.4µM* and IL-1B inflam inh 30.0.
For COc1ccc(NC(=S)Nn2cnnc2)cc1OC the results were TDP1 inh -2.5%, HepG2 tox 2.4%, TGFb SMAD3 inh inconclusive, TDP1 cell CPT -1.8%, DT40 TDP1 no CPT 5.2% and IL-1B inflam inh -12.7.
`COc1ccc(CNC(=O)c2ccc(Cl)c(S(=O)(=O)N3CCOCC3)c2)cc1OC` gave TDP1 inh -6.6%, HepG2 tox -18.7%, TGFb SMAD3 inh -29.3%, TDP1 cell CPT 9.2µM*, DT40 TDP1 no CPT 7.31µM* and IL-1B inflam inh 7.0.
Screening CCCCOc1ccccc1C1CC(=O)Nc2cc(OC)c(OC)cc21 (stereo not drawn) returned TDP1 inh 6.4%, HepG2 tox -27.1%, TGFb SMAD3 inh -15.6%, TDP1 cell CPT inconclusive and DT40 TDP1 no CPT inconclusive.
`Cc1cc(CNC(=O)[C@]2(C(F)(F)F)C[C@H](CCC3CCCCC3)CCCO2)nn1C` gave TDP1 inh 9.7%, HepG2 tox -33.5% and TGFb SMAD3 inh inconclusive.
Screening CSc1ncc2[nH]c(C(O)c3ccccc3)nc2n1 (stereo not drawn) returned HepG2 tox -8.4%, TGFb SMAD3 inh inconclusive, TDP1 cell CPT 9.2µM*, DT40 TDP1 no CPT 10.3µM* and IL-1B inflam inh 33.6.
`CCOP(=O)(OCC)c1nc(/C=C/c2ccccc2)oc1NCc1ccccc1` gave TDP1 inh -1.9%, HepG2 tox -8.3%, TGFb SMAD3 inh -7.9%, TDP1 cell CPT inconclusive, DT40 TDP1 no CPT inconclusive and IL-1B inflam inh -74.9*.
N#Cc1c(-c2ccc(Cl)cc2Cl)nc2n(c1=O)CCS2 was read as TDP1 inh 0.5%, HepG2 tox -2.9%, TGFb SMAD3 inh -1.9%, TDP1 cell CPT -12.5%, DT40 TDP1 no CPT -9.9% and IL-1B inflam inh 39.4.
Cc1cc(C(=O)Nc2ccccc2-c2nc(CNC(=O)c3sc(C)nc3C)c(C)o2)c(C)o1 was read as TDP1 cell CPT -8.6%[9.04 µM] and DT40 TDP1 no CPT -13.0%.
CCOC(=O)c1ccc(/C=C2\c3ccccc3C(=O)N2c2ccccc2)cc1F was read as TDP1 inh 4.0%, HepG2 tox -3.3%, TGFb SMAD3 inh -4.6%, TDP1 cell CPT 18.4µM*, DT40 TDP1 no CPT inconclusive and IL-1B inflam inh 72.9.
`COc1cccc(NC(=O)CCN2C(=O)C3CC=CCC3C2=O)c1` (stereo not drawn) gave TDP1 inh 3.5%, HepG2 tox -3.8%, TGFb SMAD3 inh -2.6%, TDP1 cell CPT -7.3%, DT40 TDP1 no CPT 15.5% and IL-1B inflam inh -3.7.
CCOc1ccc(C(=O)NCC2CCN(CC3CCCCC3)CC2)cc1 was read as HepG2 tox -2.8%, TGFb SMAD3 inh 4.4%, TDP1 cell CPT 4.1%, DT40 TDP1 no CPT -2.2% and IL-1B inflam inh -4.1.
Screening CSc1nc(NCC(C)C)c2c3c(sc2n1)CN(C)CC3 returned TDP1 inh 2.0%, HepG2 tox 3.3%, TGFb SMAD3 inh -9.5%, TDP1 cell CPT 20.6µM*, DT40 TDP1 no CPT inconclusive and IL-1B inflam inh 3.4.
O=[N+]([O-])c1ccc2[nH]c(=S)[nH]c2c1 was read as HepG2 tox 3.9%, TGFb SMAD3 inh 0.9%, TDP1 cell CPT 2.2%, DT40 TDP1 no CPT -16.7% and IL-1B inflam inh 23.0.
For CC1CC(C)(C)NC(=S)N1CC(=O)NCc1ccc2c(c1)OCO2 (stereo not drawn) the results were TDP1 inh 1.2%, HepG2 tox -8.0%, TGFb SMAD3 inh -0.9%, TDP1 cell CPT -1.3%, DT40 TDP1 no CPT -25.9% and IL-1B inflam inh 1.3.
Screening CN(C)CCSc1nc(N)c2c3c(sc2n1)CN(C)CC3 returned TDP1 inh -1.9%, HepG2 tox -1.7%, TGFb SMAD3 inh -18.4%, TDP1 cell CPT inconclusive, DT40 TDP1 no CPT inconclusive and IL-1B inflam inh 12.0.
Screening COc1ccc(F)cc1C(=O)C1CCCN(Cc2c[nH]c3ccccc23)C1 (stereo not drawn) returned TDP1 inh -2.5%, HepG2 tox -29.0%, TGFb SMAD3 inh -21.4%, TDP1 cell CPT 4.11µM*, DT40 TDP1 no CPT 4.61µM* and IL-1B inflam inh inconclusive.
`Cc1nn(CC(=O)N(C)C2CCS(=O)(=O)C2)c(C)c1S(=O)(=O)N(C)C` (stereo not drawn) gave TDP1 inh 0.1%, HepG2 tox -14.7%, TGFb SMAD3 inh -9.9%, TDP1 cell CPT -4.7%, DT40 TDP1 no CPT 16.3% and IL-1B inflam inh -4.4.
For C=C(C)[C@@H]1C2=CC(C(=O)OC)=C(C[C@@H](C(=C)C)[C@H]3O[C@H]3C3=C[C@H]1OC3=O)O2 the results were TDP1 inh 0.8%, TDP1 cell CPT 1.12µM* and DT40 TDP1 no CPT 1.12µM*.
`Cc1cc(NC(=O)c2cn(C3CCCCC3)c(=O)c3c2c2ccccc2n3C)no1` gave TDP1 inh 4.9%, HepG2 tox -9.8%, TGFb SMAD3 inh inconclusive, TDP1 cell CPT inconclusive, DT40 TDP1 no CPT 23.1µM* and IL-1B inflam inh -2.7.
`C/C(=C\c1cccc(Br)c1)C(=O)c1c(C)cc(C)[nH]c1=O` gave HepG2 tox -14.5%, TGFb SMAD3 inh -5.1%, TDP1 cell CPT -27.3%, DT40 TDP1 no CPT -16.6% and IL-1B inflam inh -70.9*.
Screening CC1Cc2ccccc2N1C(=O)c1cc2sccc2n1Cc1ccc(F)cc1 (stereo not drawn) returned TDP1 inh 0.0%, HepG2 tox -50.0%, TGFb SMAD3 inh -1.2%, TDP1 cell CPT inconclusive, DT40 TDP1 no CPT 16.4µM* and IL-1B inflam inh -21.9.
`Cc1cc(OC(C)C(=O)NC2CCN(Cc3ccccc3)CC2)c2c(C)cc(=O)oc2c1` (stereo not drawn) gave TDP1 inh 2.1%, HepG2 tox -3.2%, TGFb SMAD3 inh 3.0%, TDP1 cell CPT -46.2%, DT40 TDP1 no CPT -24.5% and IL-1B inflam inh 15.2.
Screening Cc1ccc2[nH]c(CSc3ccccc3)cc(=O)c2c1 returned HepG2 tox -0.2%, TGFb SMAD3 inh 9.3%, TDP1 cell CPT 18.4µM*, DT40 TDP1 no CPT 16.4µM* and IL-1B inflam inh 9.7.
